Results filed as inconclusive are left out. A call without a number means that no potency is given here. Calls of active or inactive are those of the source. The call rests on the fitted dose curve; in most records, active means well fitted inhibition curve with a large enough effect; inconclusive means small, poorly fitted or top-dose-only effect; inactive means no such curve, though single readings can be large or run the other way.
Each molecule was assayed against Tumor susceptibility gene 101 protein (Homo sapiens) (UniProt Q99816) (assay: qHTS Assay for Iinhibitors of HIV-1 Budding by Blocking the Interaction of PTAP/TSG101: Hit Validation (AID 651600; further: nearly all actives have a fitted effect of over 70% in size)). Details: PTAP peptide/TSG101 UEV interaction, biochemical assay; series mostly up to 57.5 µM.
How it was run: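 Fluorescence polarization binding assay: Tsg101 binding domain (10 uM) mixed with compounds and FITC-labeled PTAP peptide (50 nM) in HEPES pH 7.5, 0.15 M NaCl, 0.01% Tween 20, EDTA, TCEP; 20 min at r.t.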
Potency means the concentration at half of the fitted maximal effect.

Sequence of Tumor susceptibility gene 101 protein (Homo sapiens) (Q99816 whole entry, looked up, the tested form may be a part): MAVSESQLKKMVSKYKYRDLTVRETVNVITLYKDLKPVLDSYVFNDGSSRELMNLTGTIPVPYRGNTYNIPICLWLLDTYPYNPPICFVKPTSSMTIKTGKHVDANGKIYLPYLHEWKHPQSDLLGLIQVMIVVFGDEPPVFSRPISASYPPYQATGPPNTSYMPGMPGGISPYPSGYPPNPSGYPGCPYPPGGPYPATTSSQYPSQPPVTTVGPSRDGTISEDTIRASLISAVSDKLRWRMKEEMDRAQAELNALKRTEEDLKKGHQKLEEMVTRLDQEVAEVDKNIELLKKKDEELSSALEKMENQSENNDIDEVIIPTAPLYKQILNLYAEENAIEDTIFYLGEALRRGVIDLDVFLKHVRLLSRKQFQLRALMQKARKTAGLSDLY

Structure (SMILES)	Potency
Cc1cccc(N=Nc2c(O)[nH]c3ccc(F)cc23)c1	inactive
Cc1cc(Nc2cccc(Cl)c2C)n2ncnc2n1	inactive
COc1ccc(OC)c2cc3ccccc3cc12	32.6 µM (active)
COc1ccc(C(=O)c2sc3nc(C)cc(-c4cccs4)c3c2N)cc1OC	inactive
Cc1cc[n+](-c2[nH]c(=O)sc2/C=N/NC([S-])=Nc2ccccc2)cc1	18.3 µM (active)
CCCN1CCCc2cc(CN)ccc21	inactive
Cn1cc(/C=C(\C#N)C(=O)Nc2ccccc2O)c2ccccc21	inactive
Cc1ccccc1-c1ccc(/C=C2/SC(N3CCOCC3)=NC2=O)o1	inactive
O=C(CN1C(=O)NC(Cc2c[nH]c3ccccc23)C1=O)Nc1ccccc1C(F)(F)F (stereo not given)	inactive
Nc1c(C(=O)c2cccs2)sc2nsc(SCCN3CCCCC3)c12	14.6 µM (active)
O=C1C=CC(=O)c2c(O)c(CO)c(CO)c(O)c21	inactive
CCN(CC)c1ccc(/C=C(\C#N)C(=O)NCc2ccccc2)cc1	14.6 µM (active)
Cc1cc[n+](-c2[nH]c(=O)sc2/C=N/N=C(\[O-])c2ccccc2)cc1C	10.3 µM (active)
COc1cc(C2C=C(c3cccs3)Nc3ncnn32)cc(OC)c1OC (stereo not given)	inactive
Cc1cc(C)n2nc3nc4c(cc3c2n1)CCCC4	inactive
O=C(/C=C/c1ccc(Cl)cc1Cl)c1nc2ccccc2[nH]1	20.6 µM (active)
COc1ccc(NC(=O)c2nc(-c3ccc(C)cc3)n3c2CCCCC3)cc1	inactive
O=C(CC1CC2CCC1C2)NCc1cccs1 (stereo not given)	inactive
CN1CCc2c(sc(NC(=O)CSc3ccc(F)cc3)c2-c2nc3ccccc3s2)C1	inactive
O=[N+]([O-])c1ccc(-c2cn3nc(-c4ccccc4)c(-c4ccccc4)nc3n2)cc1	inactive

Structure (SMILES)	Potency
CC[C@@]1(C(=O)OC)N[C@H](CN(C)C(=O)c2ccc(C)cc2)[C@@H]2C(=O)N(Cc3ccccc3)C(=O)[C@@H]21	inactive
C=C1CCN(c2ccc(C(=O)O)cc2[N+](=O)[O-])CC1	inactive
Cc1ccc(-c2nc(C=Nc3ccc(O)cc3)c(O)o2)cc1	inactive
O=C(NCc1cccc(F)c1)c1cccc2c1C(=O)c1ccc(N3CCCC3)cc1S2(=O)=O	inactive
CN(C)CCNc1ccc2ncn3c4ccc(O)cc4c(=O)c1c23	8.19 µM (active)
COC(=O)c1c(NC(=O)CC2Nc3cc(C)c(C)cc3NC2=O)sc(C)c1C (stereo not given)	inactive
Cc1cc2c(cc1C)NC(c1c(C)n(C)n(-c3ccccc3)c1=O)C1=C(CC(C)(C)CC1=O)N2 (stereo not given)	inactive
O=C(Nc1nc2c(s1)CN(Cc1ccccc1)CC2)c1cccc(S(=O)(=O)N2CCc3ccccc32)c1	inactive
CCOC(=O)Cn1c(=NC(=O)c2ccc([N+](=O)[O-])s2)sc2ccccc21	inactive
Cc1nc2nc(-c3cccs3)cn2nc1C	inactive
Nc1cnccc1C(=O)O	20.6 µM (active)
CCN(CC)c1ccc(/C=C(/C#N)c2nc3ccc(C)cc3[nH]2)c(OC(C)C)c1	inactive
CCN(CC)c1ccc2c(-c3ccc(S(=O)(=O)O)cc3S(=O)(=O)[O-])c3ccc(=[N+](CC)CC)cc-3oc2c1	11.6 µM (active)
S=C(Nc1ccc(N2CCOCC2)cc1)Nc1ccc2nc(-c3ccco3)c(-c3ccco3)nc2c1	32.6 µM (active)
Cc1ccccc1-n1c(SCc2c(C)noc2C)nnc1-c1cccnc1	inactive
Cc1ccc(C2C=C(c3ccccc3)Nc3nc(NS(=O)(=O)c4ccccc4)nn32)cc1 (stereo not given)	inactive
COc1cc(OC)c(N(C)C(=O)c2sc3nc4n(c(=O)c3c2C)CCCC4)cc1Cl	inactive
Cc1cccc(CCNC(=O)c2sc3nc4n(c(=O)c3c2C)CCCC4)c1	inactive
Cn1c(=O)cc2c3c(c(N4CCCCC4)ccc31)C(=O)c1ccccc1-2	inactive
CC1CC(C)CN(C(=O)c2ccc3c(c2NCCO)C(=O)c2ccccc2C3=O)C1 (stereo not given)	inactive

— PubChem BioAssay (NCATS)
